Test results published in PubChem BioAssay AID1961 (Sanford-Burnham Center for Chemical Genomics, 2009).
In all, about 290,000 compounds went through this assay and about 140 (0.048%) were called active.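 The calls were made as follows: active = activation above 40% with more than 50 cells counted in the well; inconclusive = wells holding fewer than 50 cells, flagged as toxic or sparse; inactive = the rest.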 The sample as a whole holds a higher share of actives than the screen did.

Experiments:
[1] = GPR55 agonists via beta-arrestin recruitment, primary screen, imaging, U2OS cells, beta-arrestin-GFP redistribution (AID 1961); conditions: measured here: cytotoxicity, cells analyzed, at 10 µM;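 also: U2OS osteosarcoma cells stably expressing GPR55 and beta-arrestin-GFP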;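 as to activation: plate controls were DMSO negative control for no effect and LPI positive control for full effect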
[2] = molecular target: G-protein coupled receptor 55 (Homo sapiens) (UniProt Q9Y2T6); experiment: as above; conditions: at 10 µM, stronger effect = higher value
Sequence of G-protein coupled receptor 55 (Homo sapiens) (Q9Y2T6 whole entry, looked up): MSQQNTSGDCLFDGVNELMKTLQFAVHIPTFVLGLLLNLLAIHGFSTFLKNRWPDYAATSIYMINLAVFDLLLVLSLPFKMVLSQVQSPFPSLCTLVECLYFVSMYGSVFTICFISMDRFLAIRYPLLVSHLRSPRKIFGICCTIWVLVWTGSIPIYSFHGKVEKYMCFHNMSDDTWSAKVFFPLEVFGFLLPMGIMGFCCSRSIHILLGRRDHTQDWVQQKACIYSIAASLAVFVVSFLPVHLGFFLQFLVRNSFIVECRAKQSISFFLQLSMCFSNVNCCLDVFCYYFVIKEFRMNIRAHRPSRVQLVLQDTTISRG

| Compound | cell count [1] [cells] | activation [2] |
| --- | --- | --- |
| CCOC(=O)C(CC)(CCC(=O)OC)c1csc(Nc2ccccc2O)n1 (stereo unspecified) | 367 | -0.1% (inactive) |
| CCN(CC)C(=O)CSc1nnc(-c2ccccc2)n1-c1ccccc1 | 281 | 0.2% (inactive) |
| CCS(=O)(=O)N1CCC(C(=O)N2CCc3ccccc3C2)CC1 | 361 | 0% (inactive) |
| CC(C)(C)NC(=O)CSc1nc(N)c(NC(=O)c2ccccc2F)c(=O)[nH]1 | 255 | 0% (inactive) |
| COc1cccc(CNC(=O)c2cccc(S(=O)(=O)N3CCN(C)CC3)c2)c1 | 306 | 0% (inactive) |
| COc1cccc(-c2nnc3n2N=C(c2cc(OC)ccc2OC)CS3)c1 | 449 | -0.1% (inactive) |
| CCOC(=O)N1CCN(c2c(NCCCOC(C)C)c(=O)c2=O)CC1 | 327 | -0.1% (inactive) |
| CCOc1ccc2nc(SCC(=O)N3c4ccccc4Sc4ccccc43)sc2c1 | 319 | 16.7% (inactive) |
| CCOC(=O)N1CCN(C(=O)c2ccc3c(c2)N(Cc2cccc(Cl)c2)C(=O)c2ccccc2S3=O)CC1 (stereo unspecified) | 331 | 21.2% (inactive) |
| CC1=NNC(=O)/C1=C\c1cn(-c2ccccc2)nc1-c1ccccc1 | 396 | 68.5% (active) |
| COC(=O)c1cc(OC)c(OC)cc1NC(=O)CC1CCCCC1 | 320 | -0.2% (inactive) |
| Cc1ccc2c(C)c(C(=O)N3CCN(Cc4ccc5c(c4)OCO5)CC3)oc2c1C | 372 | -0.1% (inactive) |
| CC(=O)c1c(C)[nH]c(C(=O)NCCc2c[nH]c3ccccc23)c1C | 348 | -0.1% (inactive) |
| CCOC(=O)C(CSCC(=O)c1ccc(Cl)cc1Cl)NC(=O)OC(C)(C)C (stereo unspecified) | 359 | -0.1% (inactive) |
| CS(=O)(=O)N(CC(=O)NCCc1ccccc1)C1CCCCC1 | 388 | -0.1% (inactive) |
| CCCCSc1nnc2n(CCc3ccccc3)c(=O)c3c4c(sc3n12)COC(C)(C)C4 | 332 | 58% (active) |
| Cc1ccc(NC(=O)CS(=O)CC(=O)NC23CC4CC(CC(C4)C2)C3)cc1 (stereo unspecified) | 322 | 0% (inactive) |
| O=C(NCCN1CCOCC1)c1cc(-c2ccco2)on1 | 315 | -0.1% (inactive) |
| COCCNC(=O)C(c1ccc(F)cc1)N(C(=O)CCC(=O)Nc1ccccn1)c1cccc(C)c1 (stereo unspecified) | 316 | -0.2% (inactive) |
| Cc1nn2c(N3CCCC3)c3c(nc2c1-c1ccccc1)CCC3 | 363 | 0% (inactive) |
| COc1ccccc1Cc1noc(COc2cccc(C)c2C)n1 | 384 | -0.1% (inactive) |
| COCc1cc(C)nc(N)c1C#N | 359 | 0.1% (inactive) |
| Cc1nnnn1/C(=C\c1ccccc1)C(=O)OCC(=O)N(C)C1CCS(=O)(=O)C1 (stereo unspecified) | 254 | -0.4% (inactive) |
| CCCCCCCCCCOC(=O)Cn1c(COc2ccccc2OC)[n+](C)c2ccccc21 | 361 | 32.1% (inactive) |
| CCCOCC(O)COc1ccccc1C(=O)N1CCOCC1 (stereo unspecified) | 317 | -0.2% (inactive) |
| CCC1(C)Cc2c(sc3c2c(=O)n(C)c2nnc(SCCc4ccccc4)n32)CO1 (stereo unspecified) | 322 | -0.2% (inactive) |
| CC(C)OCC(O)Cn1c(N2CCCC2)nc2c1c(=O)[nH]c(=O)n2C (stereo unspecified) | 350 | -0.2% (inactive) |

| Compound | cell count [1] [cells] | activation [2] |
| --- | --- | --- |
| O=C(O)c1ccc[nH]c1=S | 381 | 0% (inactive) |
| Cn1c(=O)c(C(=O)COC(=O)c2cc(-c3ccco3)nc3ccccc23)c(N)n(Cc2ccccc2)c1=O | 365 | 8.3% (inactive) |
| CC(=O)N1CC=C2C(C#N)=C(N)C(C#N)(C#N)C(C)C2C1 (stereo unspecified) | 315 | -0.2% (inactive) |
| CC(=O)Nc1cccc(/C(C)=N/NC(=O)c2cccs2)c1 | 330 | -0.4% (inactive) |
| Clc1ccc(OCc2cn3ccccc3n2)c2ncccc12 | 448 | -0.1% (inactive) |
| CC(C)(C)NC(=O)CSc1nncn1NCc1c(Cl)cccc1Cl | 294 | -0.2% (inactive) |
| COc1cc(C2CC(c3ccccc3)=NN2c2ccccc2)ccc1OCC(=O)O (stereo unspecified) | 329 | 0.9% (inactive) |
| Nc1c(-c2ccccc2)c(CSc2nc3ccccc3[nH]2)nn1-c1ccc(C(=O)O)cc1 | 311 | -0.2% (inactive) |
| CCOC(=O)CS(=O)(=O)c1nc(-c2ccc(F)cc2)cc(C(F)(F)F)n1 | 353 | 16.3% (inactive) |
| CN(C)c1ccc(/C=N/NC(=O)C2CC2c2ccccc2)cc1 (stereo unspecified) | 339 | -0.2% (inactive) |
| Cc1cc(C(F)(F)F)nc(SCCN2CCCCC2)c1C#N | 404 | -0.2% (inactive) |
| O=C(NCc1ccc(F)cc1)C(=O)NCC1OCCCN1S(=O)(=O)c1cccs1 (stereo unspecified) | 348 | -0.1% (inactive) |
| COc1ccc(C2CC(c3ccc(F)cc3)=NN2c2ccccc2)cc1OC (stereo unspecified) | 391 | -0.1% (inactive) |
| O=[N+]([O-])c1ccc(/C=C/C2=NN(c3ccccc3)C(c3ccco3)C2)cc1 (stereo unspecified) | 311 | 120% (active) |
| CCCN1CCC(=O)N([C@H](CSc2ccc(C)cc2)CC(C)C)CC1 | 328 | 5.1% (inactive) |
| O=C(NOC(=O)c1cc(Br)ccc1Cl)c1cccs1 | 347 | -0.1% (inactive) |
| CCOC(=O)c1[nH]c2ccc(C(=O)OC)cc2c1C(=O)OCC | 400 | -0.3% (inactive) |
| CCCCCCCCCCOC(=O)Cn1c(COc2cccc(C)c2)[n+](C)c2ccccc21 | 401 | 31.3% (inactive) |
| CCc1ccccc1NC(=O)c1ccc(-c2csc(C)n2)cc1 | 398 | -0.1% (inactive) |
| CCOc1ccc2nc(SCC(=O)N3c4ccccc4Sc4ccccc43)c(C#N)cc2c1 | 304 | 112% (active) |
| Cc1cccc(CC(=O)N2CCOCC2)c1 | 411 | 1.4% (inactive) |
| COc1ccc(N2CCN(C(=O)c3cc(=O)c4ccc(C)cc4o3)CC2)cc1 | 331 | -0.2% (inactive) |
| Cc1cccc2cc3c(N)c(C(=O)N4CCCc5ccccc54)sc3nc12 | 244 | 0.1% (inactive) |
| CC(C)N1CCN(Cc2ccc(C#CC(C)(C)O)s2)CC1CCO (stereo unspecified) | 368 | 0.3% (inactive) |
| Cc1cccc(NS(=O)(=O)c2cc([N+](=O)[O-])ccc2C)n1 | 419 | -0.1% (inactive) |
| FC(F)(F)c1cc(C(F)(F)F)c2ccc(N/N=C/c3cccc(Cl)c3)nc2n1 | 390 | 59.1% (active) |
